Structures are written as SMILES.

Design in all cases: species or system human, MV4-11 + K-562 + COLO205 + SK-N-BE2 + OVCAR-8
The test system of one assay is RAB6A;RAB6B. The following applies: read-out: apparent Kd; compound concentrations: 100 nM and 1000 nM (sheet 'Samples'), CATDS: 6.2517900726017095E-2; n = 1.
The subject of the next assay is AGPS. The following applies: read-out: apparent Kd; compound concentrations:100 nM and 1000 nM (sheet 'Samples'); n = 1.
A further assay concerns IGF1R. The following applies: read-out: apparent Kd; compound concentrations: 100 nM and 1000 nM (sheet 'Samples'), CATDS: 4.98725467652835E-2; n = 1.
Another assay relates to INSR. Conditions: read-out: apparent Kd; compound concentrations: 100 nM and 1000 nM (sheet 'Samples'), CATDS: 5.9878421296946899E-2; n = 1.
For the next assay, the system named is CAMK2G. Conditions: read-out: apparent Kd; compound concentrations:100 nM and 1000 nM (sheet 'Samples'); n = 1.
In the next assay the test system is HSP90AA1. Conditions: read-out: apparent Kd; compound concentrations: 100 nM and 1000 nM (sheet 'Samples'), CATDS: 6.9109754816413196E-2; n = 1.
Another assay relates to HSPE1. Conditions: read-out: apparent Kd; compound concentrations: 100 nM and 1000 nM (sheet 'Samples'), CATDS: 0.293798637885134; n = 1.
Another assay deals with PGK1. Conditions: read-out: apparent Kd; compound concentrations: 100 nM and 1000 nM (sheet 'Samples'), CATDS: 0.39771264362053399; n = 1.
For a further assay, the system named is CDC42BPG. The following applies: read-out: apparent Kd; compound concentrations: 100 nM and 1000 nM (sheet 'Samples'), CATDS: 6.5617212110221396E-2; n = 1.
In a further assay the test system is GRAMD1A. The following applies: read-out: apparent Kd; compound concentrations: 100 nM and 1000 nM (sheet 'Samples'), CATDS: 4.7101579015389999E-2; n = 1.
The subject of a further assay is MAP4K4. The following applies: read-out: apparent Kd; compound concentrations: 100 nM and 1000 nM (sheet 'Samples'), CATDS: 5.45482325953821E-2; n = 1.
A further assay relates to SMG1. The following applies: read-out: apparent Kd; compound concentrations: 100 nM and 1000 nM (sheet 'Samples'), CATDS: 0.40091827457547202; n = 1.
A further assay concerns HMOX2. Conditions: read-out: apparent Kd; compound concentrations:100 nM and 1000 nM (sheet 'Samples'); n = 1.
The subject of another assay is PRKG1. The following applies: read-out: apparent Kd; compound concentrations:100 nM and 1000 nM (sheet 'Samples'); n = 1.
The test system of another assay is PRKX. Conditions: read-out: apparent Kd; compound concentrations:100 nM and 1000 nM (sheet 'Samples'); n = 1.
The subject of another assay is ROCK2. Conditions: read-out: apparent Kd; compound concentrations:100 nM and 1000 nM (sheet 'Samples'); n = 1.

For `Fc1cccc(COc2ccc(Nc3ncncc3C#Cc3ccccc3)cc2Cl)c1` [GW651576X], the potency estimated from few doses with RAB6A;RAB6B was 1160 nM.

Consider `COc1ccc(COc2ccc(Cc3cnc(N)nc3N)cc2OC)cc1` [GW632580X], for which, in the assay with AGPS, the potency estimated from few doses is 1650 nM.

As to `COc1cc(N2CCN(C(C)C)CC2)ccc1Nc1nc(Nc2cccc(F)c2C(=O)O)c2cc[nH]c2n1` [GSK1819799A], the potency estimated from few doses in the assay on IGF1R was 1270 nM; in the assay with INSR, 816 nM.

Turning to `Cl.Oc1ccc2ncnc(Nc3ccc(OCc4ccccc4)cc3)c2c1` [GI262866A], the potency estimated from few doses in the assay on CAMK2G is 385 nM.

As to `Cc1[nH]nc2c1N=C(c1ccccc1Cl)c1cc([N+](=O)[O-])ccc1N2` [RO0274406-000], the potency estimated from few doses is 1380 nM with HSP90AA1, 60.7 nM in the assay on HSPE1 and 37.7 nM with PGK1.

For `COc1ccc(-c2nn3ncccc3c2-c2ccnc(Nc3ccc4c(c3)OCCO4)n2)cc1` [GW827106X], the potency estimated from few doses in the assay on CDC42BPG was 834 nM; with GRAMD1A, 1730 nM; with MAP4K4, 1220 nM.

`COc1ccc(-c2ccncc2)cc1C(N)=O` [GSK605714A]: the potency estimated from few doses in the assay on SMG1 is 1830 nM.

Turning to `Nc1c(C(=O)c2ccccc2)cnn1-c1ccc(F)cc1` [RO1151246-000], the potency estimated from few doses in the assay on HMOX2 was 2210 nM.

As to `COc1ccc(C2=NC(c3ccc(Cl)cc3F)C(C(=O)Nc3ccc4[nH]ncc4c3)=C(C)N2)cn1.O=C(O)C(F)(F)F` (stereo not shown) [GSK534913A], the potency estimated from few doses is 825 nM in the assay on PRKG1, 758 nM in the assay on PRKX and 131 nM in the assay with ROCK2.

The record behind these values is article PMC11062922 (Nature Chemical Biology, 2023).
